From PubChem BioAssay (NCATS)
Records with an inconclusive call do not appear. Values without a mark were called inactive. Calls of active or inactive are those of the source. Calls come from the whole dose curve; as a rule, active = well fitted cell-killing curve with a large enough effect; inconclusive = small, poorly fitted or top-dose-only effect, or effect the other way; inactive = no such curve, though single readings can be large or run the other way.

Assay: Quantitative High-Throughput drug screen in 47 multiple myeloma cell lines against the NCATS MIPE library collection: Karpas25_ECACC cell viability assay (AID 1918968; note: nearly all actives have a fitted effect of over 35% in size)
Settings: Karpas25 myeloma viability, CellTiter-Glo ATP, 48 h; series mostly up to 45.8 µM; viability (% of control): at the top concentration
How it was run: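 Steps: seed 500 cells per well; pin-transfer MIPE 4.0 library; incubate 48 h at 37C, 5% CO2, humidified; add CellTiter-Glo, 5 min room temperature; read luminescence.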
Potency is the fitted concentration of half-maximal effect.

| Compound | Potency | viability (% of control) [%] |
| --- | --- | --- |
| Cc1cc(CS(=O)(=O)c2ccccc2)cc(OCc2ccc(CN3CCC[C@H]3CO)cc2)c1 | 16.6 µM (active) | – |
| Cc1cccc(Nc2nc(N[C@@H]3CCCC[C@H]3N)ncc2C(N)=O)c1 | 10.5 µM (active) | – |
| CC(C)(F)C[C@H](N[C@@H](c1ccc(-c2ccc(S(C)(=O)=O)cc2)cc1)C(F)(F)F)C(=O)NC1(C#N)CC1 | – | 114 |
| C=C1[C@H](n2cnc3c(=O)[nH]c(N)nc32)C[C@H](O)[C@H]1CO | 2.96 µM (active) | – |
| C[C@]12CC[C@@H]3c4ccc(O)cc4CC[C@H]3[C@H]1[C@@H](O)[C@@H](O)[C@H]2O | 26.4 µM (active) | – |
| CC[C@H](C)n1cc(C)c2c(C(=O)NCc3c(C)cc(C)[nH]c3=O)cc(-c3ccc(N4CCNCC4)nc3)cc21 | 23.5 µM (active) | – |
| O=C1Nc2ccc(I)cc2C1=Cc1cc(Br)c(O)c(Br)c1 | 14.8 µM (active) | – |
| Cc1nc(NC(=O)N2CCC[C@@H]2C(N)=O)sc1-c1csc(C(C)(C)C)n1 | 5.9 µM (active) | – |
| OC(c1cc(C(F)(F)F)nc2c(C(F)(F)F)cccc12)C1CCCCN1 (stereo not drawn) | 16.6 µM (active) | – |
| CC(=O)N1CCN(c2ccc(OCc3nn(C)c(C)c3-c3cccc4c(CCCOc5cc(C)c(Cl)c(C)c5)c(C(=O)O)n(Cc5cccnc5)c34)cc2)CC1 | 3.32 µM (active) | – |
| CN1CC(=O)NC1=NC(=O)Nc1cccc(Cl)c1 | 5.26 µM (active) | – |
| CCC(=O)NCC[C@@H]1CCc2ccc3c(c21)CCO3 | 13.2 µM (active) | – |
| COc1cc2c(cc1OC)CC(=O)N(CCCN(C)C[C@H]1Cc3cc(OC)c(OC)cc31)CC2 | 4.69 µM (active) | – |
| Oc1cc(O)cc(C=Cc2ccc(O)c(O)c2)c1 | 7.43 µM (active) | – |
| CC(C)n1c(C=C[C@H](O)C[C@H](O)CC(=O)O)c(-c2ccc(F)cc2)c2ccccc21 | 14.8 µM (active) | – |
| CCC[C@@H](NC(=O)[C@@H]1[C@H]2CCC[C@@H]2CN1C(=O)[C@@H](NC(=O)[C@@H](NC(=O)c1cnccn1)C1CCCCC1)C(C)(C)C)C(=O)C(=O)NC1CC1 | 18.7 µM (active) | – |
| O=C(NC[C@H](O)CO)c1ccncc1Nc1ccc(I)cc1F | 6.62 µM (active) | – |
| Cc1ccc(NC(=O)Nc2cc(C(F)(F)F)ccc2F)cc1Nc1ccc2c(c1)NC(=O)C2=Cc1ccc[nH]1 | 5.26 µM (active) | – |
| Cc1c(-c2cccc3c(CCCOc4cccc5ccccc45)c(C(=O)O)n(Cc4cccnc4)c23)c(COc2ccc(N3CCN([S+](=O)([O-])N(C)C)CC3)cc2)nn1C | 20.9 µM (active) | – |
| C[C@@H]1CC=CC=CC=CC=C[C@@H](O[C@@H]2O[C@H](C)[C@@H](O)[C@H](N)[C@H]2O)C[C@@H]2O[C@](O)(C[C@@H](O)C[C@@H]3O[C@@H]3C=CC(=O)O1)C[C@H](O)[C@@H]2C(=O)O | 20.9 µM (active) | – |
| CC(C)c1c(C(=O)Nc2ccccc2)c(-c2ccccc2)c(-c2ccc(F)cc2)n1CC[C@H](O)C[C@@H](O)CC(=O)O | 11.8 µM (active) | – |
| NC[C@H]1O[C@H](O[C@@H]2[C@@H](O)[C@@H](O[C@H]3O[C@H](CO)[C@@H](O)[C@H](N)[C@@H]3O)[C@H](N)C[C@@H]2N)[C@H](O)[C@@H](O)[C@H]1O | – | 97.8 |
| N#Cc1c(N(CC(=O)O)CC(=O)O)sc(C(=O)O)c1CC(=O)O | 18.7 µM (active) | – |
| NCc1c[nH]c(=S)n1[C@H]1CCc2c(F)cc(F)cc2C1 | 23.5 µM (active) | – |

Assay: Quantitative High-Throughput drug screen in 47 multiple myeloma cell lines against the NCATS MIPE library collection: KMS27_JCRB cell viability assay (AID 1918970); note: nearly all actives have a fitted effect of over 30% in size
Settings: KMS27 myeloma cells, CellTiter-Glo ATP viability, 48 h; viability (% of DMSO): at 45.8 µM (top of the series)
How it was run: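 CellTiter-Glo luminescence after 48 h drug exposure at 37 °C; 500 cells/well, 1536-well format, pin-tool compound addition; DMSO = 100%, media-only = 0% viability.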

| Compound | Potency | viability (% of DMSO) |
| --- | --- | --- |
| Cc1cc(CS(=O)(=O)c2ccccc2)cc(OCc2ccc(CN3CCC[C@H]3CO)cc2)c1 | 4.18 µM (active) | – |
| COc1cc(C=CC(=O)O)ccc1O | – | 115% |
| Cc1cccc(Nc2nc(N[C@@H]3CCCC[C@H]3N)ncc2C(N)=O)c1 | 23.5 µM (active) | – |
| CC(C)(F)C[C@H](N[C@@H](c1ccc(-c2ccc(S(C)(=O)=O)cc2)cc1)C(F)(F)F)C(=O)NC1(C#N)CC1 | – | 103% |
| C=C1[C@H](n2cnc3c(=O)[nH]c(N)nc32)C[C@H](O)[C@H]1CO | 5.9 µM (active) | – |
| C[C@]12CC[C@@H]3c4ccc(O)cc4CC[C@H]3[C@H]1[C@@H](O)[C@@H](O)[C@H]2O | – | 134% |
| FC(F)(F)c1ccc(C=Cc2nc(COc3ccc(CCCCn4ccnn4)cc3)co2)cc1 | – | 74.6% (active) |
| O=C1Nc2ccc(I)cc2C1=Cc1cc(Br)c(O)c(Br)c1 | 10.5 µM (active) | – |
| Cc1nc(NC(=O)N2CCC[C@@H]2C(N)=O)sc1-c1csc(C(C)(C)C)n1 | 2.35 µM (active) | – |
| CCOC(=O)[C@H]1O[C@H]1C(=O)N[C@@H](CC(C)C)C(=O)NCCC(C)C | – | 104% |
| CC(=O)N1CCN(c2ccc(OCc3nn(C)c(C)c3-c3cccc4c(CCCOc5cc(C)c(Cl)c(C)c5)c(C(=O)O)n(Cc5cccnc5)c34)cc2)CC1 | 8.33 µM (active) | – |
| CCC(=O)NCC[C@@H]1CCc2ccc3c(c21)CCO3 | – | 125% |
| Oc1cc(O)cc(C=Cc2ccc(O)c(O)c2)c1 | 18.7 µM (active) | – |
| CC(C)n1c(C=C[C@H](O)C[C@H](O)CC(=O)O)c(-c2ccc(F)cc2)c2ccccc21 | 3.72 µM (active) | – |
| CCC[C@@H](NC(=O)[C@@H]1[C@H]2CCC[C@@H]2CN1C(=O)[C@@H](NC(=O)[C@@H](NC(=O)c1cnccn1)C1CCCCC1)C(C)(C)C)C(=O)C(=O)NC1CC1 | – | 101% |
| CSc1cccc(Nc2ncc3cc(-c4c(Cl)cccc4Cl)c(=O)n(C)c3n2)c1 | 0.0662 µM (active) | – |
| O=C(NC[C@H](O)CO)c1ccncc1Nc1ccc(I)cc1F | 1.48 µM (active) | – |
| Cc1ccc(NC(=O)Nc2cc(C(F)(F)F)ccc2F)cc1Nc1ccc2c(c1)NC(=O)C2=Cc1ccc[nH]1 | 8.33 µM (active) | – |
| CN1[C@H]2CC[C@H]1CC(OC(=O)c1c[nH]c3ccccc13)C2 (stereo partly drawn) | – | 107% |
| CO[C@H]1C=CO[C@@]2(C)Oc3c(C)c(O)c4c(O)c(c(C=NN5CCN(C)CC5)c(O)c4c3C2=O)NC(=O)C(C)=CC=C[C@H](C)[C@H](O)[C@@H](C)[C@@H](O)[C@@H](C)[C@H](OC(C)=O)[C@H]1C | – | 126% [at 15.3 µM] |
| Cc1c(-c2cccc3c(CCCOc4cccc5ccccc45)c(C(=O)O)n(Cc4cccnc4)c23)c(COc2ccc(N3CCN([S+](=O)([O-])N(C)C)CC3)cc2)nn1C | – | 90.9% |
| CC(C)c1c(C(=O)Nc2ccccc2)c(-c2ccccc2)c(-c2ccc(F)cc2)n1CC[C@H](O)C[C@@H](O)CC(=O)O | 4.69 µM (active) | – |
| NC[C@H]1O[C@H](O[C@@H]2[C@@H](O)[C@@H](O[C@H]3O[C@H](CO)[C@@H](O)[C@H](N)[C@@H]3O)[C@H](N)C[C@@H]2N)[C@H](O)[C@@H](O)[C@H]1O | – | 110% |
| NCc1c[nH]c(=S)n1[C@H]1CCc2c(F)cc(F)cc2C1 | 11.8 µM (active) | – |
